Reference: PubChem BioAssay (NCATS)
Records with an inconclusive call do not appear. Calls of active or inactive are those of the source. The call rests on the fitted dose curve; in most records, active means well fitted inhibition curve with a large enough effect; inconclusive means small, poorly fitted or top-dose-only effect; inactive means flat fitted curve, though single readings scatter.

What was measured:
CRL-7250 = normal cell line; test: Cytotoxic Profiling of Annotated Libraries Using Quantitative High-Throughput Screening (AID 1296008); details: Five cell lines viability, CellTiter-Glo ATP luminescence, 48-72 h; max response: active compounds read low; on max response: on the % scale 0 is the no-effect control and ±100 the full control effect
Outline: (§1)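 Cytotoxicity was measured as CellTiter-Glo ATP luminescence, read after 10 min at room temperature. Compound treatment of the cells lasted 48 or 72 hr at 37 degrees Celsius in a qHTS format.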

HaCat [1] = test: as above; details: Five cell lines viability, CellTiter-Glo ATP luminescence, 48-72 h; max response: active compounds read low
Outline: as §1

KB-3-1 = test: as above; details: Five cell lines viability, CellTiter-Glo ATP luminescence, 48-72 h; max response: active compounds read low
Outline: as §1

NIH3T3 = test: as above; details: Five cell lines viability, CellTiter-Glo ATP luminescence, 48-72 h; max response: active compounds read low
Outline: as §1

HACAT [2] = test: qHTS assay to identify novel small-molecules to repurpose for Merkel cell carcinoma treatment (AID 1296009); details: MCC and control cell lines, CellTiter-Glo viability, 72 h; at 44.8 µM (top of the series) unless noted
Outline: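 After compound transfer in DMSO, plates were kept 72 hr at 37 degree celsius. Luminescent ATP signal from CellTiter-Glo served as viability measure, normalized against DMSO and no-cell controls.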

Measured: max response
Further: nearly all actives have a fitted effect of over 60% in size.

CC12CCC3C1C(c1c(cc(O)c(C(=O)c4ccccc4)c1O)O2)C3(C)C (stereo not given)
inactive: CRL-7250 3.27% | HaCat [1] | KB-3-1 -20.8% | NIH3T3 -2.16% | HACAT [2]

C[C@H](Nc1cc2c(-c3ccc4c(c3)OCO4)noc2cn1)c1ccccc1
inactive: CRL-7250 3% | HaCat [1] -9.56% | KB-3-1 | NIH3T3 -4.93%

CN(C)c1ccc(NC(=O)NS(=O)(=O)c2ccc(Cl)cc2)cc1
inactive: CRL-7250 -11.7% | HaCat [1] | KB-3-1 | NIH3T3 -5.53% | HACAT [2]

O=C(C(Cc1cccc(C(F)(F)F)c1)NS(=O)(=O)c1cc(F)c2c(c1)CCNC2)N1CCCC1 (stereo not given)
inactive: CRL-7250 -1.14% | HaCat [1] -1.4% | KB-3-1 -6.26% | NIH3T3 1.31%

CO[C@@H]1[C@H](O)CCC2(CO2)[C@H]1[C@@]1(C)O[C@@H]1CC=C(C)C (stereo not given in full)
inactive: CRL-7250 -6.79% | HaCat [1] -1.46% | KB-3-1 | NIH3T3 -13.7%

CC(=O)OC1CC(C)(C(=O)O)CC2C3=CC(=O)C4C5(C)CCC(OC6OC(C(=O)O)C(O)C(O)C6OC6OC(C(=O)O)C(O)C(O)C6O)C(C)(C)C5CCC4(C)C3(C)CCC12C (stereo not given)
inactive: CRL-7250 -2.54% | HaCat [1] | KB-3-1 3.1% | NIH3T3 1.8% | HACAT [2] inactive [at 9.27 µM]

C=C1C(=O)OC2C=C(C)CC/C=C(\CO)CC(O)C12 (stereo not given)
inactive: CRL-7250 -3.89% | HaCat [1] | KB-3-1 5.92% | NIH3T3 -2.7% | HACAT [2]

C=C1CCCC2(C)CCC(C(C)(C)OC3OC(C)C(O)C(O)C3OC(=O)/C(C)=C\C)CC12 (stereo not given)
inactive: CRL-7250 3.11% | HaCat [1] | KB-3-1 -8.14% | NIH3T3 | HACAT [2] inactive [at 17.4 µM]

CC(=O)OC[C@]12[C@H](OC(C)=O)[C@H](OC(=O)c3ccccc3)[C@@H]3[C@@H](OC(C)=O)[C@]1(OC3(C)C)[C@H](C)C[C@H](OC(C)=O)[C@@H]2OC(=O)c1ccccc1
inactive: CRL-7250 | HaCat [1] -0.678% | KB-3-1 4.67% | NIH3T3 3.09%

Cc1ccc(OC[C@H](O)[C@H](C)NC(C)C)c2c1CCC2
inactive: CRL-7250 -3.77% | HaCat [1] | KB-3-1 5.3% | NIH3T3 0.0465% | HACAT [2]

O=C(NCCO)c1cccc(-c2cc(Nc3ccc(OC(F)(F)F)cc3)ncn2)c1
inactive: CRL-7250 0.504% | HaCat [1] -14.2% | KB-3-1 -22.2% | NIH3T3 -22.6%

Cc1cc(NC(=O)NCCN2CCC(O)(Cc3ccccc3)CC2)c2ccccc2n1
inactive: CRL-7250 2.34% | HaCat [1] | KB-3-1 -1.93% | NIH3T3 | HACAT [2]

Cc1cccc(N2CCN(C(=O)c3cc(S(=O)(=O)N(C)C)ccc3N3CCCC3)CC2)c1C
inactive: CRL-7250 -10.2% | HaCat [1] | KB-3-1 | NIH3T3 -5.43% | HACAT [2]

CCC(C)/C=C(C)/C=C/C1=CC2=C(Cl)C(=O)C(C)(OC(C)=O)C(=O)C2(O)C(OC)O1 (stereo not given)
inactive: CRL-7250 | HaCat [1] | KB-3-1 | NIH3T3 | HACAT [2] inactive [at 17.4 µM]

CC1=C2C[C@@]3(C)C(CCC[C@@H]3C)C(O)C2OC1=O (stereo not given in full)
inactive: CRL-7250 2.27% | HaCat [1] | KB-3-1 5.15% | NIH3T3 | HACAT [2]

CC/C(C)=C/C(=O)OC1C(OC2(C)CCC3C(C4C(C)CCC42)C3(C)C)OC(C)C(O)C1O (stereo not given)
inactive: CRL-7250 -1.32% | HaCat [1] -0.133% | KB-3-1 | NIH3T3 -0.0823%

CC1OC2OC(=O)C3(C)CC4C5(CO5)C5=CC(=O)OC(C)(C)C5=CC(=O)C4(C)C(C1=O)C23 (stereo not given)
inactive: CRL-7250 -8.36% | HaCat [1] | KB-3-1 | NIH3T3 1.81% | HACAT [2] inactive [at 17.4 µM]

Cc1ccc(-c2ncc[nH]2)cc1NC(=O)c1ccc(OCc2ccccn2)cc1
inactive: CRL-7250 -5.69% | HaCat [1] | KB-3-1 -1.78% | NIH3T3 -1.84% | HACAT [2]

O=C(NCCN1CCN(c2cccc3c2OCCO3)CC1)c1ccc(F)cc1
inactive: CRL-7250 2.38% | HaCat [1] -12.9% | KB-3-1 -10.3% | NIH3T3 2.39%

CCc1ccc(-c2nc(CSCC(=O)NCCc3ccccc3)c(C)o2)cc1
inactive: CRL-7250 2.64% | HaCat [1] | KB-3-1 -10.3% | NIH3T3 -12.1% | HACAT [2]

COC1=CC(=O)C=C(C)C12Oc1c(Cl)c(OC)cc(OC)c1C2=O (stereo not given)
inactive: CRL-7250 0.695% | HaCat [1] | KB-3-1 | NIH3T3 -3.2% | HACAT [2]

COc1ccc(CCc2nc3cc(-c4c(C)noc4C)ccc3n2CC(C)N2CCOCC2)cc1Cl (stereo not given)
inactive: CRL-7250 -13.4% | HaCat [1] -1.2% | KB-3-1 0.0649% | NIH3T3 -17.1%

CCN(CC)C(=O)C(c1ccccc1)N1CCN(c2ccc(NC(=O)c3ccccc3-c3cccnc3)cc2F)CC1 (stereo not given)
inactive: CRL-7250 -1.45% | HaCat [1] | KB-3-1 | NIH3T3 | HACAT [2]

COc1ccc(C(=O)Nc2c(Cl)cncc2Cl)cc1OC1CCCC1
inactive: CRL-7250 -3.72% | HaCat [1] -24.5% | KB-3-1 -14.8% | NIH3T3 -4.74%

CC1(C)C2CCC(CO[C@@H]3O[C@H](CO[C@@H]4OC[C@](O)(CO)[C@H]4O)[C@@H](O)[C@H](O)[C@H]3O)C1C2 (stereo not given in full)
inactive: CRL-7250 1.81% | HaCat [1] | KB-3-1 | NIH3T3 | HACAT [2] inactive [at 17.4 µM]

Fc1ccc(-c2nc(-c3ccccc3F)[nH]c2-c2ccncc2)cc1
inactive: CRL-7250 3.37% | HaCat [1] 4.02% | KB-3-1 | NIH3T3 4.47%

CC(C)Oc1ccc(-c2cnc3c(-c4ccnc5ccccc45)cnn3c2)cc1
inactive: CRL-7250 0.774% | HaCat [1] 1.5% | KB-3-1 -13.7% | NIH3T3 3.7%

COc1ccc(CN2CCN(CCCSc3cc(C(C)(C)C)c(O)c(C(C)(C)C)c3)CC2)c(OC)c1OC
inactive: CRL-7250 | HaCat [1] -2% | KB-3-1 | NIH3T3 4.43%

Cn1nc(C(C)(C)C)cc1C(=O)N[C@@H](Cc1cccc(Cl)c1)C(=O)NCC#N
inactive: CRL-7250 | HaCat [1] -0.262% | KB-3-1 0.545% | NIH3T3

CN1CCc2cc3c(cc2C(=O)Cc2cc4c(cc2C1)OCO4)OCO3
inactive: CRL-7250 | HaCat [1] -8.11% | KB-3-1 | NIH3T3

CN(C)c1ccnc2sc3c(=O)n(N4CCCCCC4)cnc3c12
inactive: CRL-7250 -8.13% | HaCat [1] 1.16% | KB-3-1 7% | NIH3T3 4.09%

CC#CCn1c(N2CCCC(N)C2)nc2c1c(=O)n(Cc1nc(C)c3ccccc3n1)c(=O)n2C (stereo not given)
inactive: CRL-7250 0.556% | HaCat [1] | KB-3-1 | NIH3T3 | HACAT [2]

C=C(C(=O)OC)[C@@H]1CC=C2C=CC(=O)[C@H](C)[C@@]2(C)C1
inactive: CRL-7250 4.23% | HaCat [1] | KB-3-1 -5.91% | NIH3T3 | HACAT [2]

C1=Cc2ccccc2C(=C2CCN(CCCCc3nn[nH]n3)CC2)c2ccccc21
inactive: CRL-7250 | HaCat [1] | KB-3-1 -8.87% | NIH3T3 | HACAT [2]

CC(=O)O[C@H]1[C@@]2(O)C[C@H](C)[C@H](OC(=O)c3ccccc3)[C@@H]2[C@@H](OC(=O)CO)[C@]2(OC(C)=O)C[C@H]3C(=O)C(C)(C)C[C@@H]3[C@@]1(C)[C@H]2OC(C)=O
inactive: CRL-7250 -5.8% | HaCat [1] | KB-3-1 -0.153% | NIH3T3 1.84% | HACAT [2] inactive [at 17.4 µM]

COc1ccc2c(c1O[C@H]1CCNC1)CCC2
inactive: CRL-7250 -1.86% | HaCat [1] | KB-3-1 -7.28% | NIH3T3 | HACAT [2]

COc1cc(F)c(C(C)C)cc1-c1ccc(C(F)(F)F)cc1CN1C(=O)OC(c2cc(C(F)(F)F)cc(C(F)(F)F)c2)C1C (stereo not given)
inactive: CRL-7250 3.77% | HaCat [1] | KB-3-1 | NIH3T3 | HACAT [2]

CCCC(=O)C1(c2ccccc2)CCN(C(=O)[C@@H](Cc2ccc(OC)cc2)NC(=O)[C@@H](N)Cc2cncn2C)CC1
inactive: CRL-7250 3.05% | HaCat [1] | KB-3-1 -9.44% | NIH3T3 -0.497% | HACAT [2]

Cc1cc(C)c(S(=O)(=O)n2cc(C)cc2C)c(C)c1
inactive: CRL-7250 -3.09% | HaCat [1] | KB-3-1 2.85% | NIH3T3 | HACAT [2]

O=C(NCCCn1ccnc1)c1cc(-c2ccco2)on1
inactive: CRL-7250 -18.4% | HaCat [1] | KB-3-1 -0.296% | NIH3T3 2.29% | HACAT [2]

CCCCC1CCC(c2nc(-c3ccncc3)no2)CC1 (stereo not given)
inactive: CRL-7250 -23.2% | HaCat [1] | KB-3-1 -26.8% | NIH3T3 -3.82% | HACAT [2]

Cc1nc2cc(C(=O)NCc3ccccn3)nn2c(C)c1Cc1cccc(Cl)c1
inactive: CRL-7250 | HaCat [1] | KB-3-1 -9.98% | NIH3T3 3.03% | HACAT [2]

CCC/C=C/C=C/C1CC(O)C2(O)C(=O)OCC12 (stereo not given)
inactive: CRL-7250 | HaCat [1] | KB-3-1 7.96% | NIH3T3 4.66% | HACAT [2]

CC(=O)O[C@@H]1CC2C(C)(C)C(=O)C=C[C@]2(C)C2CC[C@@]3(C)[C@H](c4ccoc4)OC(=O)[C@H]4O[C@]43[C@@]21C (stereo not given in full)
inactive: CRL-7250 | HaCat [1] | KB-3-1 | NIH3T3 -4.81% | HACAT [2] inactive [at 17.4 µM]

COC(=O)C(Cc1ccc(OCCn2c(=O)sc3cc(C(=O)c4ccccc4)ccc32)cc1)C(=O)OC
inactive: CRL-7250 -17% | HaCat [1] | KB-3-1 0.264% | NIH3T3 2.75% | HACAT [2]

CN1CCN(c2ccc(-c3cccc(CN4CCOCC4)c3)cc2NC(=O)c2c[nH]c(=O)cc2C(F)(F)F)CC1
inactive: CRL-7250 -6.65% | HaCat [1] | KB-3-1 | NIH3T3 -7.39% | HACAT [2]

CC[C@H](C)/C=C(C)/C=C/C1=CC2=CC(=O)[C@]3(C)OC(=O)[C@@H](C(C)=O)[C@@H]3C2=CO1
inactive: CRL-7250 -1.79% | HaCat [1] | KB-3-1 4.01% | NIH3T3 -1.49% | HACAT [2]
